# Measured values as given in PubChem BioAssay AID1986 (Sanford-Burnham Center for Chemical Genomics, 2009).
# Screen size: about 290,000 compounds; about 890 (0.31%) were called active. Cut-off read from the data, not from the text of the source: active = inhibition mostly above about 52% (no sharp cut-off); inactive = mostly below about 76%. Only a selection was taken, and actives are over-represented in it overall.
# Experiment: cell-free HIV fusion peptide-binding blockers – biochemical, uHTS, fluorescence dequenching, primary screen (AID 1986)
# Details: 30 min, stronger effect = higher value
# [1] = measured here: repeat confirmation average inhibition, at 18.6 µM
Structure (SMILES),inhibition (at 20 µM),inhibition [1] [%]
CC1=C(C#N)C(=O)N(C2CCS(=O)(=O)C2)C(=O)/C1=C\c1ccc(C)o1 (centres undefined),101% (active),
C/C(C/C(C)=C1/SC(=S)NC1=O)=C1\SC(=S)NC1=O,69.5% (active),
Nc1ccc2nc3c(=O)n(C4CCCCC4)c(=O)[nH]c3nc2c1,146% (inactive),
Cc1ccc(-c2csc(NCCn3c(C(F)(F)F)nc4ccccc43)n2)cc1,1.7% (inactive),
Cc1ccc(C)c(S(=O)(=O)Nc2ccc(C(=O)NCCCN3CCCC3=O)cc2)c1,0.7% (inactive),
O=C(O)c1cc(-c2ccc(/C=c3\sc4nc5ccc(Br)cc5n4c3=O)o2)ccc1Cl,68.1% (active),
O=C(CN(Cc1ccc(F)cc1)C(=O)CNS(=O)(=O)c1ccc(F)cc1)NCc1ccco1,1.3% (inactive),
O=C(Nc1cccc(NC(=O)c2ccc([N+](=O)[O-])o2)c1)c1ccco1,0.6% (inactive),
O=c1c2ccc([N+](=O)[O-])c3cccc(c32)c2nc3ccccc3n12,10.2% (inactive),
O=C(CNC(=O)c1ccccc1Br)N/N=C/c1cccnc1,0.5% (inactive),
CC(C)(C)N/N=C/c1c(O)n(-c2ccc(Cl)cn2)c(=O)c2ccccc12,4% (inactive),
C#CCOc1c(Br)cc(/C=C2/C(=O)ON=C2C)cc1OCC,4.2% (inactive),
CCc1oc2ccccc2c1C(=O)CCN1CCCCC1,-3.9% (inactive),
CC(C)(C)c1ccc(NC(=O)C2CCCN(c3cnccn3)C2)cc1 (centres undefined),-0.1% (inactive),
Brc1ccc(/C=C/C=N/Nc2nc3ccccc3s2)cc1,-4.3% (inactive),
O=C(CCN1C(=O)/C(=C\c2ccco2)SC1=S)Nc1ccc(C(=O)O)c(O)c1,75.4% (active),
N#Cc1cc(C(=O)c2cc(F)ccc2O)cn(-c2nccs2)c1=O,151% (inactive),
COc1cc(OC)c(OC)cc1CNCCNC(=O)c1ccco1,1.1% (inactive),
O=C1N/C(=N\S(=O)(=O)Cc2ccccc2)S/C1=C/c1cc([N+](=O)[O-])ccc1O,69.6% (active),
COc1ccc(-c2csc(/C(C#N)=C\c3ccc(O)c([N+](=O)[O-])c3)n2)cc1OC,62.9% (inactive),9.1
CCN(CC)c1ccc(C=O)c(OC)c1,-0.9% (inactive),

Structure (SMILES),inhibition (at 20 µM),inhibition [1] [%]
Cc1ccc(C(=O)Nc2ccc(Oc3ccc(C(=O)O)c(C(=O)O)c3)cc2)cc1C,17.4% (inactive),
COc1ccc(NC(=O)CSc2nnc(C)c3ccccc23)cc1,0.4% (inactive),
CC[n+]1ccc(/C=C/c2c[nH]c3ccccc23)cc1,97.2% (active),77.7
Cc1occc1-c1nnc(SCC(=O)N2CCN(c3ccccc3F)CC2)n1C,0.2% (inactive),
O=C(/C=C/c1ccc(OCCCF)cc1)NCc1ccc(Cl)c(Cl)c1,1.7% (inactive),
Cc1ccc(O)c(C(=O)c2cc(C#N)c(=O)n(-c3nccs3)c2)c1,143% (inactive),
CCOC(=O)c1c(C)[nH]c(C(=O)COC(=O)CCSc2ccccc2)c1C,0.3% (inactive),
CCOc1cc(/C=C2/C(=N)N3N=C(CC)SC3=NC2=O)ccc1OC(=O)c1ccco1,12.4% (inactive),
Cc1ccc(N/C=C2\CCCCC2=O)nc1,0.7% (inactive),
CCOc1ccc(C2C(C(=O)c3ccc(C)o3)=C(O)C(=O)N2Cc2cccnc2)cc1 (centres undefined),-3.1% (inactive),
CC1=NOC(=O)/C1=C/c1ccc(O)cc1,0.5% (inactive),
Cc1ccc(S(=O)(=O)N2CCC(=O)N(CCOC(=O)Nc3cc(C)cc(C)c3)CC2)cc1,-2% (inactive),
O=c1cc(C(F)(F)F)nc(-c2cccnc2)[nH]1,-1.2% (inactive),
CCN(CC)c1ccc(/C=C/c2nc3ccccc3s2)cc1,53% (active),
CC1C/C(=C/c2ccncc2)C(=O)/C(=C/c2ccncc2)C1 (centres undefined),1.9% (inactive),
Cc1ccc(C(=O)/C=C/c2ccc(-c3ccccc3[N+](=O)[O-])o2)cc1,35.4% (inactive),
O=C(O)C(Cc1ccccc1)N1C(=O)/C(=C/c2cccnc2)SC1=S (centres undefined),1.1% (inactive),
COc1ccc2c(Cl)c(C(=O)N/N=C3\CCCC(=O)C3)sc2c1,77.7% (active),
Cc1cc(C)n2nc(C(=O)N3CCOCC3)nc2n1,-0.9% (inactive),
N#C/C(=C\c1ccc(N2CCCCC2)o1)C(=O)Nc1cccc(Br)c1,21.6% (inactive),
CCOC(=O)C1CCN(C(=O)Nc2ccc3nc(C)c(C)nc3c2)CC1,0.1% (inactive),

Structure (SMILES),inhibition (at 20 µM),inhibition [1] [%]
Cn1cc(/C=C2\SC(=S)N(NC(=O)c3ccccc3Cl)C2=O)c2ccccc21,66.4% (active),117
O=C(CCCN1C(=O)/C(=C\c2ccco2)SC1=S)Nc1ccc2ccccc2c1,65.1% (inactive),3
CCOC(=O)c1sc2nc3c(SCC(=O)O)cc(C(=O)c4ccccc4O)cn3c(=O)c2c1C,49.9% (inactive),
CC1=CN2C(=N)/C(=C/c3ccc(C)o3)C(=O)N=C2S1,5.4% (inactive),
CC(C)N1C(=O)S/C(=C\c2ccc(-c3ccc(Cl)c(C(=O)O)c3)o2)C1=O,24.7% (inactive),
O=C(O)CCN1C(=O)/C(=C/c2cn(-c3ccccc3)nc2-c2cccs2)SC1=S,90% (active),142
CCOc1cc(/C=N/NC(=O)Cc2ccc(C(F)(F)F)cc2[N+](=O)[O-])c(Br)cc1OC,0.7% (inactive),
COc1cccc(-c2nc(Cc3ccc(OC)c(OC)c3)no2)c1,2.1% (inactive),
O=C(Nc1ccc(F)cc1F)C1CCN(C(=O)c2ccc(Br)cc2)CC1,1.2% (inactive),
Cc1ccccc1N=Nc1ccc(O)c2ncccc12,-1.3% (inactive),
O=C1c2cccc3c(N4CCCCC4)ccc(c23)C(=O)N1c1cccc(O)c1,148% (inactive),
O=Cc1ccc2noc(-c3ccc(F)cc3)c2c1,75.6% (active),79.8
COc1ccc2nc(Nc3sc4c(c3C(N)=O)CCCC4)sc2c1,17.5% (inactive),
O=S1(=O)C=CC(c2ccccc2)C1 (centres undefined),0.2% (inactive),
COc1ccccc1NS(=O)(=O)c1ccc(N/N=C/c2c(C)nn(-c3ccccc3)c2N2CCCC2)c([N+](=O)[O-])c1,-5.2% (inactive),
Cn1cccc1/C=C1\SC(=S)N(NC(=O)c2cccc(Cl)c2)C1=O,25.6% (inactive),
N#C/C(=C/c1ccc(N2CCCCC2)o1)C(=O)NCCc1c[nH]c2ccccc12,11.8% (inactive),
S=c1[nH]nc(-c2ccccc2)n1/N=C/C=C/c1ccco1,51.2% (inactive),-0.2
COc1ccc(CCNC2CC(=O)N(CCc3ccccc3)C2=O)cc1 (centres undefined),0.5% (inactive),
COc1cc(/C=C2/SC(=O)N(Cc3ccccc3)C2=O)ccc1OCc1ccncc1,-4.2% (inactive),
